Holding throughout (assay type): functional
Experiment [1] has as its target Solute carrier family 2, facilitated glucose transporter member 1 (Homo sapiens) (UniProt P11166). Put plainly: ST_JUDE_LEISH: Cytotoxicity at 2uM final concentration against transgenic Leishmania Mexicana promastigotes LmGLUT1 that are glucose transport deficient and complemented with the human glucose transporter GLUT1. Activity is measured by DNA content using SYBR green in vitro.

The target of experiment [2] is Hexose transporter 1 (Plasmodium falciparum) (UniProt O97467). Put plainly: ST_JUDE_LEISH: Cytotoxicity at 2uM final concentration against transgenic Leishmania Mexicana promastigotes LmPfHT that are glucose transport deficient and complemented with the Plasmodium falciparum hexose transporter. Activity is measured by DNA content using SYBR green in vitro.
Experiment [3] concerns the target Glucose transporter (Leishmania mexicana) (UniProt O61059). The experiment in a line: ST_JUDE_LEISH: Cytotoxicity at 2uM final concentration against transgenic Leishmania Mexicana promastigotes LmGT2 that are glucose transport deficient and complemented with the L. Mexicana glucose transporter 2. Activity is measured by DNA content using SYBR green in vitro.

Solute carrier family 2, facilitated glucose transporter member 1 (Homo sapiens), sequence (P11166 whole entry): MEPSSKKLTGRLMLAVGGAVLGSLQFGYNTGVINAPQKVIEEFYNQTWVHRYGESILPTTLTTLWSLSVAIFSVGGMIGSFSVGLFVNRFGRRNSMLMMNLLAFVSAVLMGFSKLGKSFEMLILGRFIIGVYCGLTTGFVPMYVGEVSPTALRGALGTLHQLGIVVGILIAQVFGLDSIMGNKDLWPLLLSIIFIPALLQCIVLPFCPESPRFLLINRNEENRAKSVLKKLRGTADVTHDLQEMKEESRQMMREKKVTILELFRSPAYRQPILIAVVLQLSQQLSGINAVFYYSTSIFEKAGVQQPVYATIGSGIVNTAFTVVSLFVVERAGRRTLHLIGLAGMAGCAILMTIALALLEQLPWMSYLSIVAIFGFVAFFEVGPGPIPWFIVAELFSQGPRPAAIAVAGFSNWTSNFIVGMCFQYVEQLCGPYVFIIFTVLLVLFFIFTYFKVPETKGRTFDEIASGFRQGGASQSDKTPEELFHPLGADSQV

What is called inhibition is the relative decrease from the control value, in per cent. In the case of `CCN(CC)CCN(Cc1ccc(-c2ccc(C#N)cc2)cc1)C(=O)Cn1c(CCc2cccc(F)c2F)nc(=O)c2ccccc21`, the results for the inhibition in experiment [1], in experiment [2] and in experiment [3] were 2.37%, 0.54% and 3%, respectively.

As for `CCOc1ccccc1C1C(C(=O)C(C)(C)C)N2c3ccc(Br)cc3C=CC2C12C(=O)c1ccccc1C2=O` (stereo unspecified), the results for the inhibition in experiment [1], in experiment [2] and in experiment [3] were 72.3%, 76.5% and 57.1%, respectively.

For `N#Cc1cccc(-c2ccc(C(=O)Nc3ccc4c(c3)CCN(C3CCC3)CC4)cn2)c1`, the inhibition in experiment [1] amounted to 7.62%; in experiment [2], 4.8%; in experiment [3] it was 5.26%.

With `CCOC(=O)C1=C(C)N=c2sc(=Cc3cc(Cl)ccc3O)c(=O)n2C1c1cc(OC)c(OC)cc1Br` (stereo unspecified), the inhibition in experiment [1] worked out at 7%; in experiment [2], 6.74%; in experiment [3], 11.5%.

Turning to `O=[N+]([O-])c1ccc2c(-c3ccccc3)c(-c3ccccc3)n(O)c2c1`, the inhibition in experiment [1] was 2.37%; in experiment [2], 3.54%; in experiment [3] it was 0.3%.

In the case of `c1ccc2sc(Sc3ncnc4sccc34)nc2c1`, the figures for the inhibition in experiment [1], in experiment [2] and in experiment [3] were 2.07%, -1.08% and 0.27%, respectively.

As for `Cc1ccc2c(NC(=O)Nc3ccc(N(C)C)cc3)cc(C)nc2c1`, the inhibition in experiment [1] was 5.9%; in experiment [2], 5.56%; in experiment [3], 6.28%.

Turning to `COc1ccc(CC2(CO)CCN(Cc3ccc(O)c(Cl)c3)CC2)cc1`, the values for the inhibition in experiment [1], in experiment [2] and in experiment [3] were 9.35%, 7.92% and 5.84%, respectively.

Regarding `Nc1c2c(nc3ccc(C(=O)Nc4ccc(Br)cc4)cc13)CCCC2`, the inhibition is 5.71% in experiment [1], 6.08% in experiment [2] and 2.67% in experiment [3].

With `Cc1cc(N[C@@H](Cc2ccccc2)C(=O)NC2CCCC2)nc(NCCc2cccs2)n1`, the values for the inhibition in experiment [1], in experiment [2] and in experiment [3] were 1.27%, 2.88% and 1.56%, respectively.

Take `O=C(/C=C/c1ccc(Cl)c(Cl)c1)N1CCC(CCN2CCC(c3c[nH]c4cc5c(cc34)OCO5)CC2)CC1`: the inhibition in experiment [1] is 0.05%; in experiment [2], 0.01%; in experiment [3] it was -0.27%.

On to `CCCc1cc(N2CCC(c3ccccc3)(N3CCCCC3)CC2)nc(Nc2ccc(OC)cc2)n1`, for which the inhibition was determined as 15.7% in experiment [1], 16.5% in experiment [2] and 6.08% in experiment [3].

`Clc1ccc2c(NCc3ccc4c(c3)OCO4)ccnc2c1`: the inhibition in experiment [1] is 6%; in experiment [2], 8.03%; in experiment [3] it was 4.15%.

For `CN1CCN(CCCN(Cc2ccc(-c3ccc(CNCc4ccc5c(c4)OCO5)cc3)cc2)C(=O)CCC2CCCC2)CC1`, the results for the inhibition in experiment [1], in experiment [2] and in experiment [3] were 4.67%, 7.78% and 1.18%, respectively.

`O=C(Nc1cccc(CN2CCCN(Cc3ccc(O)cc3)CC2)c1)c1cc2ccccc2o1`: the values for the inhibition in experiment [1], in experiment [2] and in experiment [3] were -0.45%, 2.02% and 1.62%, respectively.

`Cc1ccccc1C1CCN(c2ccc(C(=O)Nc3ccccc3)cn2)CC1`: the results for the inhibition in experiment [1], in experiment [2] and in experiment [3] were -0.55%, -0.98% and -5.64%, respectively.

For `CN1CCN(CC(=O)Nc2ccc(-c3ccc(-c4nc5cc(C(F)(F)F)ccc5[nH]4)s3)cc2)CC1`, the inhibition was -0.05% in experiment [1], 1.22% in experiment [2] and 1.13% in experiment [3].

`COc1ccc2nccc([C@@H](O)CN3CCC(NCc4cc5ccccn5n4)CC3)c2c1`: the inhibition in experiment [1] was 4.35%; in experiment [2], 4.49%; in experiment [3], 4.75%.

For the compound `CCc1cc(=O)[nH]c(-n2nc(C)cc2NC(=O)CC(c2ccccc2)c2ccccc2)n1`, the inhibition in experiment [1] was 11.2%; in experiment [2], 15.2%; in experiment [3], -1.68%.

Take `COc1cc(Cc2cnc(N)nc2N)cc(OCc2cccc(C(=O)O)c2)c1OC`: the results for the inhibition in experiment [1], in experiment [2] and in experiment [3] were -0.05%, -2% and 1.03%, respectively.

Turning to `CC(C)NCc1ccc(-c2cccc(-c3nc4cc(F)ccc4[nH]3)c2)cc1`, the figures for the inhibition in experiment [1], in experiment [2] and in experiment [3] were -1.78%, 0.53% and -0.69%, respectively.

For `O=C(Nc1ccc2c(c1)CCC2)c1cnc(N2CCN(c3ccncc3)CC2)c(Cl)c1`, the results for the inhibition in experiment [1], in experiment [2] and in experiment [3] were 54.2%, 63.6% and 37%, respectively.

As to `Cc1[nH]c(C)c(-c2ccc(-c3ccc(F)cc3)nc2)c(=O)c1Br`, the inhibition amounted to 0.98% in experiment [1], 1.82% in experiment [2] and 1.04% in experiment [3].

As to `COc1cccc(CCNCCCCCCNCCc2ccc(Cl)cc2)c1`, the inhibition in experiment [1] was found to be 2.26%; in experiment [2] it was 2.74%; in experiment [3] it was 2.55%.

`O=C(NC1CC1)c1ccc(Cn2c(SCc3cccc([N+](=O)[O-])c3)nc3ccccc3c2=O)cc1`: the inhibition in experiment [1] was found to be 1.19%; in experiment [2], 0.54%; in experiment [3], 0.2%.

On to `CC(=O)N[C@H](C(=O)Nc1ccc(-c2ccc(-c3nc4cc(C(F)(F)F)ccc4[nH]3)cc2)cc1)C(C)C`, for which the inhibition in experiment [1] came out at 4.54%; in experiment [2], 3.08%; in experiment [3] it was 0.17%.

For the compound `COc1cc(NC(=O)NC(CCN2CCC3(CCc4ccccc43)CC2)c2ccc(Cl)c(Cl)c2)cc(OC)c1OC` (stereo unspecified), the inhibition in experiment [1] is 0.41%; in experiment [2], 0.09%; in experiment [3], -3.62%.

Turning to `O=C(Nc1cccc(-c2cccc(-c3nc4cc(C(F)(F)F)ccc4[nH]3)c2)c1)c1cccnc1Cl`, the inhibition in experiment [1] was 0.15%; in experiment [2], 0.52%; in experiment [3], -2.92%.

With `Cc1nc2ccc(-c3ccc(OC(F)(F)F)cc3)cc2c(O)c1C#N`, the inhibition in experiment [1] was -2.1%; in experiment [2], 0.11%; in experiment [3], -1.44%.

Regarding `CNc1ccc(CNCc2cccc(-c3ccc(-c4nc5ccccc5[nH]4)cc3)c2)cc1`, the values for the inhibition in experiment [1], in experiment [2] and in experiment [3] were 0.78%, -1.69% and -1.34%, respectively.

Turning to `O=C(/C=C/c1ccc(Cl)c(Cl)c1)NCCCCCN1CCC(NC(=O)Nc2cccc(Cl)c2Cl)CC1`, the inhibition in experiment [1] is -2.33%; in experiment [2], -0.39%; in experiment [3] it was 6%.

As for `Cc1[nH]c(C)c(-c2ccc(OCc3ccc(OC(F)(F)F)cc3)nc2)c(=O)c1Cl`, the inhibition in experiment [1] was found to be 13.3%; in experiment [2], 15.2%; in experiment [3] it was 11.2%.

The record behind these values is ChEMBL document CHEMBL3433997, “St. Jude Leishmania screening dataset” (2016).
